Screening results: PubChem BioAssay, The Scripps Research Institute Molecular Screening Center
ssDAF12 agonist = activates DAF-12 receptor from parasite S. stercoralis. HEK293 ssDAF-12/GRIP1 lit1-tk-luc reporter, luminescence; % of 3 µM dafachronic acid response. AID 652126. 370,000 tested, 1% active. activation, % at 6.8 µM;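 active means activation above the mean over all tested compounds plus 3 SD, cut at about 0.9% in these data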;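 further: 0% = DMSO-only wells and 100% = 3 µM delta7-dafachronic acid wells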
SMARCA2 act = SMARCA2 function activation, primary screen; MG213 cells, MMTV-luciferase reporter, dexamethasone, overnight; activation, % at 9.1 µM; 370,000 tested, 1% active; AID 652017; in the data active means activation above about 7.8%;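 further: 0% = vehicle wells and 100% = reference activator wells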
DAX1 inh-1 = NR0B1 (DAX1) inhibition | HEK293 Gal4-DAX1 luciferase reporter, luminescence | inhibition, % at 6.75 µM | 340,000 tested, 0.99% active;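 active means inhibition above the mean over all tested compounds plus 3 SD, cut at about 4.2% in these data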;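 further: 0% = DAX1-transfected cells with DMSO and 100% = empty-vector control cells with DMSO; inhibition shows as a rise in luminescence from relieved DAX1 repression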
Target sequence (P51843 207-470 limits assumed): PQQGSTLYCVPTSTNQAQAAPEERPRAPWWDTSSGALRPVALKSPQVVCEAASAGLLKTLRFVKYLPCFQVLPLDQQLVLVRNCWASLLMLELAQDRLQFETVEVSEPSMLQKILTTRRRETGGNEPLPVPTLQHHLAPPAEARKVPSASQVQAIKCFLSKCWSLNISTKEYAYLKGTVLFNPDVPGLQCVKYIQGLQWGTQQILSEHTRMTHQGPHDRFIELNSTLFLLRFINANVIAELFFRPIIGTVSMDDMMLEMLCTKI
hcDAF12 agonist = activators of H. contortus DAF-12 nuclear receptor; HEK293 hcDAF-12 lit1-tk-luc reporter, luminescence; 0% DMSO, 100% Δ7-dafachronic acid; activation, % at 6.8 µM; 370,000 tested, 1.4% active;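 active means activation above the mean of all tested compounds plus 3 SD, cut at about 5.5% in these data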;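 further: 100% = response to 3 µM Δ7-dafachronic acid high control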
DAX1 inh-2 = blocks DAX1 repression of SF-1 activated StAR promoter | 370,000 tested, 1.1% active | inhibition, % at 6.8 µM | HEK293T StAR-luciferase reporter, SF-1/DAX-1 repression relief | AID 652010;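 active means inhibition above the mean over all tested compounds plus 3 SD, cut at about 3.6% in these data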;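 further: 0% = DAX-1 cells with DMSO and 100% = cells lacking DAX-1 with DMSO; higher inhibition means more luminescence from relief of DAX-1 repression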
hgDAF-12 ag = activates the H. glycines DAF-12 receptor ligand-binding domain; activation, % at 6.8 µM; 370,000 tested, 1.8% active; HEK293 GAL4-hgDAF12 UAS-luciferase reporter, agonist luminescence; normalized to butyrate control;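 active means activation above a cutoff set at the mean of all screened compounds plus 3 SD, cut at about 10% in these data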;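 further: 0% = DMSO wells and 100% = sodium butyrate wells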
* = called active by the depositor; . = not tested or not shown. Sampled rows, rich in hits. Any-hit rate of the full collection: about 4.8%.

SMILES | ssDAF12 agonist | SMARCA2 act | DAX1 inh-1 | hcDAF12 agonist | DAX1 inh-2 | hgDAF-12 ag
Cc1cc([N+](=O)[O-])cc(C)c1OCC(=O)N/N=C/c1ccc(OC(=O)c2ccccc2Br)cc1 | -1 | -1 | 0 | 0 | -1 | 1
CN(C)c1ccc(/C=C(/NC(=O)c2ccccc2)C(=O)N/N=C/c2ccc([N+](=O)[O-])c(O)c2)cc1 | 0 | 3 | -3 | 2 | 1 | 12*
O=C(O)c1cnc(-c2ccccc2)nc1Sc1ccccc1 | -1 | 1 | 2 | -1 | 0 | 1
CCOc1ccccc1CN1CCN(CC2CC2)CC1CCO (stereo not given) | -2 | -2 | -1 | 0 | 0 | 0
CCOC(=O)C1=C(C)N=c2s/c(=C/c3ccc(OCC(=O)O)cc3)c(=O)n2C1c1ccc(OC)cc1OC (stereo not given) | 1.8* | 2 | -1 | 0 | 1 | 1
COC(=O)c1ccc2nc(-c3ccccc3)c(Cc3cccc(Cl)c3)n2c1 | 1.2* | -2 | . | 4 | 2 | 9
